The source of these data is PubChem BioAssay.

The assay deals with Pantothenate synthetase (Mycobacterium tuberculosis (strain ATCC 25618 / H37Rv)) (UniProt P9WIL5). As to the kind of experiment: Recombinant Mtb pantothenate synthetase (PanC) inhibitors, coupled enzyme, confirmatory (AID 375).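 Also: 0% = full reaction with vehicle and 100% = no enzyme background.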 The settings on record: coupled enzyme assay; at 10 µM, stronger effect = higher value.

A word on the inhibition: it is how much of the control response was suppressed.

Structures are written as SMILES. Values joined by “and” are separate entries in the source; they are usually repeats but may differ in a detail not shown here. Equal entries are not always repeated. Values without a mark were called inactive. No rule for the calls is given here.

Pantothenate synthetase (Mycobacterium tuberculosis (strain ATCC 25618 / H37Rv)), sequence (P9WIL5 whole entry, looked up): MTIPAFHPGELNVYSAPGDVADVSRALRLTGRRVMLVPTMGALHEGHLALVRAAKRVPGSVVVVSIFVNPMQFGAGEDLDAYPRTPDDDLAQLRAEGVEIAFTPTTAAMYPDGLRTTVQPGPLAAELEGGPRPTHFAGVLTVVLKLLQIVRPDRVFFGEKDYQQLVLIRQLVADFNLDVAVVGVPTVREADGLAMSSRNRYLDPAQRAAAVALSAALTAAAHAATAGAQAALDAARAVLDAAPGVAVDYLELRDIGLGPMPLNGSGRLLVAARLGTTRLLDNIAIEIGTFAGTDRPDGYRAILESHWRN

For `CCn1cc(C(=O)NCCC2=CCCCC2)c(=O)c2cc(S(=O)(=O)N(C)C)ccc21`, the inhibition was 0%. Then `O=C(Cn1cnc2c(cnn2-c2ccc(F)cc2)c1=O)N1CCN(c2ccccc2)CC1`, with 0%; and `C/C=C(\CS(=O)(=O)c1ccccc1)S(=O)(=O)c1ccccc1`, with 0%; and `O=c1cnnc(NCc2ccccc2)[nH]1`, with 0%. Turning to `CC1Cc2nc(SCC(=O)Nc3ccc(F)cc3F)n(C)c(=O)c2S1` (stereo unspecified), the inhibition was 0%.

With `Cn1cnc2c(N3CCCCC3)nccc21`, the inhibition was 0%.

For `CC(C)COc1ccc(-c2nnn(CC(=O)N3CCCC3)n2)cc1`, the inhibition is 0%.

As to `COc1cccc2c(=O)c3c(cnn3C)n(C)c12`, the inhibition was 0%.

Consider `CCCCN(C)Cc1c(O)ccc2c(-c3ccccc3)cc(=O)oc12`, for which the inhibition is 1%.

For `COC(=O)C1=C(C)NC(=O)C1(NC(=O)c1cccnc1)C(F)(F)F` (stereo unspecified), the inhibition was 0%.

For the compound `O=C(Nc1ccc2oc(Cc3ccc(Cl)cc3)nc2c1)c1cccnc1`, the inhibition was 0%. As to `O=C(CN1C(=O)NC2(CCCCC2)C1=O)Nc1ccc(S(=O)(=O)N2CCOCC2)cc1`, the inhibition is 5%.

Take `CCS(=O)(=O)N1CCC(C(=O)NC2CCCCC2)CC1`: the inhibition was 0%.

For `Cc1ccc(-n2c(=O)c(C#N)cc3c(=O)n4ccccc4nc32)cc1`, the inhibition is 0%.

As to `Nc1ccc(C(=O)O)c(O)c1`, the inhibition was 1% and 0%. Then `CC(=O)CC(=O)Nc1ccccc1NC(C)=O`, with 3%; and `COc1ccccc1S(=O)(=O)Cc1ccc(C(=O)N2CCN(c3ccc(C)cc3)C(C)C2)o1` (stereo unspecified), with 13%; and `Cc1ccc(-c2cc3nc4c(c(=O)n3[nH]2)CCCC4)cc1`, with 6%. To `CCCCNC(=O)c1nc2ncc(Br)cn2n1` belongs 2%; to `O=c1c2cnn(-c3ccccc3)c2ncn1/N=C/c1ccncc1`, 5%. With `CC(C)(C)NC(=O)C(c1ccco1)N(C(=O)Cn1nnc(-c2ccc(F)cc2)n1)c1ccccc1F` (stereo unspecified), the inhibition was 5%. Regarding `Cc1cc(C)c2c(n1)nn1c(N3CCOCC3)cc(C)nc21`, the inhibition is 0%. Then `O=C(C1CCCN1S(=O)(=O)c1cccc2cccnc12)N1CCn2c1nc1ccccc12` (stereo unspecified), with 6%.

Consider `CCC(=O)Oc1ccc(C/C(=N\O)c2ccc(O)cc2O)o1`, for which the inhibition is 0%.

Take `CCOC(=O)CNc1ccc2c(c1)OCO2`: the inhibition was 0%. To `CCC(c1nnc(SCC(=O)NCC2CCCO2)n1Cc1ccccc1)N(C)C` (stereo unspecified) belongs 0%. Then `CCOC(=O)C1=C(C)N(C)C(=O)NC1c1cccc(O)c1` (stereo unspecified), with 0%. To `Clc1ccc(SCCn2ccnc2)cc1` belongs 0%; to `Cn1cccc1Cc1nnc(SCC(=O)Nc2ccc(F)cc2F)n1-c1ccc(F)cc1`, 4%; to `CC(=O)Nc1ccc(NC(=O)c2ccccc2N(C)S(C)(=O)=O)cc1`, 2%.

For `Cn1c(=O)cc(SCC(=O)N2CCOCC2)c2ccc(Cl)cc21`, the inhibition is 0%. For `CC(NC(=O)Cc1cccs1)c1ccc2c(c1)OCO2` (stereo unspecified), the inhibition was 0%. To `COc1ccc(C(=O)N(Cc2ccco2)C(C(=O)NC2CCCC2)c2ccc(O)cc2)cc1OC` (stereo unspecified) belongs 0%; to `Cc1ccc(-n2ncc3c(N4CCCC(C)C4)ncnc32)c(C)c1` (stereo unspecified), 5%. To `CCN1CCN(c2nc(-c3cccnc3)nc3ccccc23)CC1` belongs 0%; to `COc1ccc(C2C3=C(CC(C)(C)CC3=O)Oc3ncn4nc(-c5cccnc5)nc4c32)cc1` (stereo unspecified), 0%. Regarding `O=C(NCC1CCCO1)C1CCN(S(=O)(=O)c2cccc3cccnc23)CC1` (stereo unspecified), the inhibition is 0%. To `Cc1cc(C)c2c(=O)[nH]c(=O)n(Cc3ccccc3)c2n1` belongs 0%. To `Cc1nnc(SCc2ccccc2)n1N` belongs 0%; to `COc1ccc(C)cc1NC(=O)c1nc2nc(C)cc(C)n2n1`, 7%; to `CCCc1cc(-c2n[nH]c(C)c2-c2ccc(C(=O)OCC)o2)c(O)cc1O`, 6%. Then `CCCCOc1ccc(C2C3CN(C(=O)OCC)CC=C3C(C#N)=C(N)C2(C#N)C#N)cc1OC` (stereo unspecified), with 0%. As to `O=C(Nc1ccc(Cc2ccncc2)cc1)C1CC1`, the inhibition was 0%. Then `COc1ccc(-c2cc(C(=O)N3CCN(Cc4ccccc4)CC3)no2)cc1OC`, with 3%; and `CCCCN(CC)CCCNC(=O)CS(=O)(=O)Cc1nc(-c2cccc(OC)c2)oc1C`, with 0%; and `CN(C)CCCN1c2ccccc2Sc2ccc(Cl)cc21`, with 0%.
